In PubChem BioAssay:
Unmarked numbers belong to inactive results. The list shows a part of the results. Calls of active or inactive are those of the source. Unless noted, no stated cut-off is given here; in the data, active means inhibition above about 30%; inactive means the rest.

What was measured:
[1] = target: Toll-like receptor 9 (Homo sapiens) (UniProt Q9NR96); assay: TLR9-MyD88 association inhibitors, retest, confirmation, cell-based, CHO, BLA complementation, fluorescence, triplicate (AID 540250;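 active means mean inhibition across three repeats above about 21% taken from the earlier screen, limit read from the data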;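 further: blue over green emission ratio reports constitutive TLR9 MyD88 association via BLA complementation; 0% = DMSO vehicle wells and 100% = clavulanate BLA inhibitor wells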); conditions: CCF4 FRET ratio, at 4.98 µM, hits give high values
Chain of Toll-like receptor 9 (Homo sapiens) (Q9NR96 whole entry, looked up): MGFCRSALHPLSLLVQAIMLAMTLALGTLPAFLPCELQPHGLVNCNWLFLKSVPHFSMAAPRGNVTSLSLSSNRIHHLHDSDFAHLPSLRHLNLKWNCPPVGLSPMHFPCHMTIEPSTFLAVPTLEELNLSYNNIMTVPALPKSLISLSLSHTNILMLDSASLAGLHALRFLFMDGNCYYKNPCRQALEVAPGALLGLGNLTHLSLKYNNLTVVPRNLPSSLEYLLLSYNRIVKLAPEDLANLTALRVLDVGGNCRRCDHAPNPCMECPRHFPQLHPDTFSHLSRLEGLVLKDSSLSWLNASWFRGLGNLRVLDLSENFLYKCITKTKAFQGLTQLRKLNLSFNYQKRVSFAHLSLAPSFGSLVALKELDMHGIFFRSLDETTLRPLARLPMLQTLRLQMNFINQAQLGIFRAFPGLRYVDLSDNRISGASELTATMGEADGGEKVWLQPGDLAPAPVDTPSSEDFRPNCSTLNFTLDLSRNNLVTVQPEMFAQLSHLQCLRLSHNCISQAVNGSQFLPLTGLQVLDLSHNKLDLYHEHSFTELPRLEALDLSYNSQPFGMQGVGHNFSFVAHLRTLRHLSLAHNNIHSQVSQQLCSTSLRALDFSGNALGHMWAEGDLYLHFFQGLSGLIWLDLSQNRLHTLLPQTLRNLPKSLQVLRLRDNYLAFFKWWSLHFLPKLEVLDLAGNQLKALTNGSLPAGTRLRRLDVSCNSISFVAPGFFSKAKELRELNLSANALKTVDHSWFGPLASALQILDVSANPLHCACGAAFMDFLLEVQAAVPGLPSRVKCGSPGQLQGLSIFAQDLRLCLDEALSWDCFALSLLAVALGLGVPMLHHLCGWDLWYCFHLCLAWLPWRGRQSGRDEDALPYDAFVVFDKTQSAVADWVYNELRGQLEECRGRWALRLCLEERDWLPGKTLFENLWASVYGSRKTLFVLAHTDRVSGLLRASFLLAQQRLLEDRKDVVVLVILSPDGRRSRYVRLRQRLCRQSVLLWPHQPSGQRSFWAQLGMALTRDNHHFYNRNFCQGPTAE

[2] = beta-lactamase reporter inhibitors in CHO cells, artefact control for TLR9-MyD88 binding inhibitor project, cell-based, fluorescence (AID 540251;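 active means mean inhibition above a 50% cutoff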;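 further: counterscreen of TLR9-MyD88 hits on CMV-driven BLA in CHO-K1 cells; 0% = DMSO alone and 100% = clavulanate blocking BLA; higher means less blue over green ratio so more BLA blockade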); conditions: CHO-BLA cells, CCF4 FRET ratio, at 4.98 µM, hits give high values
[3] = CHO cell viability loss – luminescence, single concentration, cytotoxicity control for TLR9-MyD88 binding inhibitor project (AID 588336; in the data active means inhibition above about 11%); conditions: TLR9-MyD88 CHO cells cytotoxicity, at 4.98 µM, hits give high values
[4] = target: Receptor-interacting serine/threonine-protein kinase 2 (Homo sapiens) (UniProt O43353); assay: NOD2-RIPK2 binding disruptors, retest, confirmation, fluorescence, CHO cells, BLA complementation, triplicate (AID 624370;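 active means mean inhibition across replicates above a set limit taken from the earlier primary screen, cut at about 21% in these data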;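 further: 0% = DMSO-only wells and the high end = clavulanate BLA-blocked wells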); conditions: CCF4 FRET, at 4.98 µM, hits give high values
Chain of Receptor-interacting serine/threonine-protein kinase 2 (Homo sapiens) (O43353 whole entry, looked up): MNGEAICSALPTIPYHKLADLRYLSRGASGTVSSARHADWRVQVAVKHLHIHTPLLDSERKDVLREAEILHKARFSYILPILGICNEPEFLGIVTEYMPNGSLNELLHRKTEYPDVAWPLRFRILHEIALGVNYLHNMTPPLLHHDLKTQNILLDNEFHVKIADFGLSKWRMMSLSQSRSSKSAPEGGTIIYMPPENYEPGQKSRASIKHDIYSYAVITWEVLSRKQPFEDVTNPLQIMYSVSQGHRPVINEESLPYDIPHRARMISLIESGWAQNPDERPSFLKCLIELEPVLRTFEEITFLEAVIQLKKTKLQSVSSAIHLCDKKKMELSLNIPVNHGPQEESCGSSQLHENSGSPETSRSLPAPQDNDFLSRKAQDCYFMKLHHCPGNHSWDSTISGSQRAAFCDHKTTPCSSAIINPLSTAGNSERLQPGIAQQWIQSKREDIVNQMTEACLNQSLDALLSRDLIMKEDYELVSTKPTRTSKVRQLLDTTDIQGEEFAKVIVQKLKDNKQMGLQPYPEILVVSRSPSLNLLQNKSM

[5] = beta-lactamase reporter inhibitors in CHO cells, confirmation, artefact control for NOD2-RIPK2 interaction inhibitor project, cell-based, CHO-K1 CMV-bla, CCF4 FRET, fluorescence (AID 624371;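 active means mean inhibition above the low-control mean inhibition plus three low-control SD, cut at about 11% in these data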;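 further: 0% = DMSO only wells and 100% = clavulanate high control wells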); conditions: CCF4 FRET ratio, counterscreen, at 4.98 µM, hits give high values
[6] = test system: transactivating tegument protein VP16 (Human herpesvirus 1); assay: VP16 transactivation reporter inhibitors, counter-screen for SRC2 inhibitor project, cell-based, luminescence, single concentration (AID 652007; in the data active means inhibition above about 36%); conditions: cell-based VP16 transactivation luciferase reporter, at 8.9 µM, hits give high values
[7] = target: Nuclear receptor coactivator 2 (Homo sapiens) (UniProt Q15596); assay: SRC2 coactivator transcriptional activity inhibitors, confirmation, cell-based, luminescence, HEK293, triplicate (AID 652008;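 active means mean inhibition above 46.5%, the solvent-only control mean plus 3 SD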;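 further: 0% = DMSO-treated cells and 100% = Gossypol at 36 µM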); conditions: HEK293 GAL4-SRC2 luciferase reporter, at 8.9 µM, hits give high values
Chain of Nuclear receptor coactivator 2 (Homo sapiens) (Q15596 whole entry, looked up, the tested form may be a part): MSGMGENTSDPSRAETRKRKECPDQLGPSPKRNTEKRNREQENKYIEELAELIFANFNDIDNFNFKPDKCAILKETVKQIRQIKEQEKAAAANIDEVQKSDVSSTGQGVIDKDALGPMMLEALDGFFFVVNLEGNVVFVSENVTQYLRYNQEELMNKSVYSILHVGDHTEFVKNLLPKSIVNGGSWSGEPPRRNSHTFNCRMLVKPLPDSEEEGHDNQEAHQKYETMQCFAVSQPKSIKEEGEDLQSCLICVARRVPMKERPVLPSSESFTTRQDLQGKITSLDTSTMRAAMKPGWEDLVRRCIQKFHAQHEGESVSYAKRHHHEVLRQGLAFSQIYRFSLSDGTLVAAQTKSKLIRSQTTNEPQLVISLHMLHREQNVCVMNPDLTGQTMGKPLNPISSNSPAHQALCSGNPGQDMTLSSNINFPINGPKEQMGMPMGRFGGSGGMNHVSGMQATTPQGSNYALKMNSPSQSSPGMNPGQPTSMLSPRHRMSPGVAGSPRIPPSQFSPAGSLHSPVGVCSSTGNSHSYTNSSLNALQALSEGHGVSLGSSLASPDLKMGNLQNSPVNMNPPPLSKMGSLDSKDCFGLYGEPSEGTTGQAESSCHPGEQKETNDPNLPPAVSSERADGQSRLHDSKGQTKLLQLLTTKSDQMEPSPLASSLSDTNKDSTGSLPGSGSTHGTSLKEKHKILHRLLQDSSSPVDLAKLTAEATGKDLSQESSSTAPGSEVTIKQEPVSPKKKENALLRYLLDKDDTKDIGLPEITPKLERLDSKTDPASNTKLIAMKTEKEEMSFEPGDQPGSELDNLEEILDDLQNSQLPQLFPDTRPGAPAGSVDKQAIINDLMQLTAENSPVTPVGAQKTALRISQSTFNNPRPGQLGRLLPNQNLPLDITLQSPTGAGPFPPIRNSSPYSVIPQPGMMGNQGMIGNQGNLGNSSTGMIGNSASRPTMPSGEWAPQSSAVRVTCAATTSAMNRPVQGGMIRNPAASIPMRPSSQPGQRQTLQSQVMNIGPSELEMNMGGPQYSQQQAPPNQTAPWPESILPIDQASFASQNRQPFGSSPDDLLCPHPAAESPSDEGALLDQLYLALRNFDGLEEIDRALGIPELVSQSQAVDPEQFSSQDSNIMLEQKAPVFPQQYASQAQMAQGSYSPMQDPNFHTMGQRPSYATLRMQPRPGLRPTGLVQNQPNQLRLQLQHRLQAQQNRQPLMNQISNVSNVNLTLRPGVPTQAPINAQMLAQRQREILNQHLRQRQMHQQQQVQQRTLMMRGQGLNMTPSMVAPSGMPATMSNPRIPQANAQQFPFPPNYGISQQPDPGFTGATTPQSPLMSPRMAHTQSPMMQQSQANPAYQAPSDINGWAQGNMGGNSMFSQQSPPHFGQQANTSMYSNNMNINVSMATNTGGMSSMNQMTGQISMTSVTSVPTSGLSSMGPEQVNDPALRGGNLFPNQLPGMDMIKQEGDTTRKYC

[8] = target: Serine protease HTRA1 (Homo sapiens) (UniProt Q92743); assay: HTRA1 protease inhibitors, retest, confirmation, biochemical, fluorescence polarization (AID 540248;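 active means mean inhibition over three repeats above a set limit taken from the earlier primary screen, cut at about 37% in these data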;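 further: 0% = HTRA1 with DMSO and 100% = wells lacking HTRA1; inhibitors block probe binding so polarization drops and inhibition rises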); conditions: recombinant HTRA1, FP-rhodamine activity-based probe, at 5.96 µM, hits give high values
[9] = target: (Lyso)-N-acylphosphatidylethanolamine lipase (Mus musculus) (UniProt Q8VD66); assay: ABHD4 inhibitors, retest, confirmation, biochemical, fluorescence polarization, mouse (AID 720658;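 active means mean inhibition across replicates above the hit cutoff set in the primary screen, cut at about 30% in these data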;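 further: 0% = wild-type ABHD4 with DMSO and 100% = catalytically dead S159A mutant with DMSO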); conditions: purified mABHD4, FP-Rh probe fluorescence polarization; at 8.92 µM; hits give high values
Chain of (Lyso)-N-acylphosphatidylethanolamine lipase (Mus musculus) (Q8VD66 whole entry, looked up): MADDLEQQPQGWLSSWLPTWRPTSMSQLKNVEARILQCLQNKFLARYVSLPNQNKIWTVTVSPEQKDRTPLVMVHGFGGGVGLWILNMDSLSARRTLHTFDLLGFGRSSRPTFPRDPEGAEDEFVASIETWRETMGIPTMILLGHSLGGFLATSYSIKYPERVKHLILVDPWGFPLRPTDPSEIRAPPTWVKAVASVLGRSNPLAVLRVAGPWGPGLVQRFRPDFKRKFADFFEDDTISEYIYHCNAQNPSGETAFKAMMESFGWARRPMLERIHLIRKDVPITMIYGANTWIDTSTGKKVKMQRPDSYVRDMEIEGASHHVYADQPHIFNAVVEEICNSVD

[10] = compounds interfering with TAMRA-BSA probe, counter-screen for TCR-CD3 interaction inhibitor project, biochemical, fluorescence, TAMRA-labeled BSA (AID 652035; in the data active means inhibition above about 23%;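 further: 0% = buffer low control and 100% = reference high control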); conditions: TAMRA-labeled BSA probe fluorescence counterscreen; at 9.4 µM; hits give high values
[11] = test system: T-cell receptor (TCR)-CD3 interaction, human; assay: TCR-CD3 interaction inhibitors, retest, confirmation, biochemical, fluorescence, TAMRA-labeled TCR probe (AID 652036; in the data active means inhibition above about 19%); conditions: TAMRA-labeled TCR probe fluorescence binding assay; at 9.4 µM; hits give high values
[12] = StAR promoter reporter inhibitors, counter-screen for LRH-1 inverse agonist project, cell-based, luminescence, high throughput (AID 651611; in the data active means inhibition above about 28%); conditions: StAR promoter luciferase reporter counterscreen, at 3.6 µM, hits give high values
[13] = target: Nuclear receptor subfamily 5 group A member 2 (Homo sapiens) (UniProt O00482); assay: LRH-1 (NR5A2) inverse agonists, retest, confirmation, cell-based, luminescence (AID 651613; in the data active means inhibition above about 42%;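 further: HEK293T cells co-transfected with LRH-1 and StAR promoter luciferase reporter; 0% = vehicle wells and 100% = parental cells lacking receptor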); conditions: cell-based LRH-1 luciferase reporter, inverse agonism; at 3.6 µM; hits give high values
[14] = target: Steroidogenic factor 1 (Homo sapiens) (UniProt Q13285); assay: SF1 (NR5A1) inverse agonists, counter-screen for LRH-1 inverse agonist project, cell-based, luminescence, high throughput (AID 651614; in the data active means inhibition above about 44%;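 further: cells cotransfected with StAR promoter reporter and SF1 expression vector; 0% = vehicle on cells with receptor and 100% = vehicle on cells lacking receptor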); conditions: cell-based SF1 luciferase reporter, at 3.6 µM, hits give high values
[15] = VP16 transactivation reporter inhibitors, counter-screen for LRH-1 inverse agonist project, cell-based, luminescence, high throughput (AID 651615; in the data active means inhibition above about 33%); conditions: Gal4-VP16 luciferase reporter cells, at 3.6 µM, hits give high values
[16] = Gal4-VP16 luciferase reporter inhibitors, counter-screen for COUP-TFII antagonist project, cell-based, luminescence, HEK293 (AID 687007; in the data active means inhibition above about 13%); conditions: at 8.5 µM, hits give high values
[17] = target: COUP transcription factor 2 (Homo sapiens) (UniProt P24468); assay: NR2F2 transcriptional activity inhibitors, confirmation, cell-based, luciferase reporter, HEK293, triplicate (AID 687008;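 active means mean inhibition over three repeats above a set limit taken from the earlier primary screen, cut at about 38% in these data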;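 further: 100% = cells given the luciferase reporter alone without the COUP-TF2 vector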); conditions: HEK293 NGFI-A luciferase reporter, luminescence; at 8.5 µM; hits give high values
[18] = target: Nuclear receptor coactivator 3 (Homo sapiens) (UniProt Q9Y6Q9); assay: SRC3 coactivator transcriptional activity inhibitors, confirmation, cell-based, luminescence, quadruplicate (AID 588792;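 active means mean inhibition over 43.08%, the solvent-only control mean plus 3 SD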;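 further: 0% = DMSO treated cells and 100% = gossypol at 36 µM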); conditions: HEK293 GAL4-SRC3 luciferase reporter, at 3.6 µM, hits give high values
Chain of Nuclear receptor coactivator 3 (Homo sapiens) (Q9Y6Q9 whole entry, looked up, the tested form may be a part): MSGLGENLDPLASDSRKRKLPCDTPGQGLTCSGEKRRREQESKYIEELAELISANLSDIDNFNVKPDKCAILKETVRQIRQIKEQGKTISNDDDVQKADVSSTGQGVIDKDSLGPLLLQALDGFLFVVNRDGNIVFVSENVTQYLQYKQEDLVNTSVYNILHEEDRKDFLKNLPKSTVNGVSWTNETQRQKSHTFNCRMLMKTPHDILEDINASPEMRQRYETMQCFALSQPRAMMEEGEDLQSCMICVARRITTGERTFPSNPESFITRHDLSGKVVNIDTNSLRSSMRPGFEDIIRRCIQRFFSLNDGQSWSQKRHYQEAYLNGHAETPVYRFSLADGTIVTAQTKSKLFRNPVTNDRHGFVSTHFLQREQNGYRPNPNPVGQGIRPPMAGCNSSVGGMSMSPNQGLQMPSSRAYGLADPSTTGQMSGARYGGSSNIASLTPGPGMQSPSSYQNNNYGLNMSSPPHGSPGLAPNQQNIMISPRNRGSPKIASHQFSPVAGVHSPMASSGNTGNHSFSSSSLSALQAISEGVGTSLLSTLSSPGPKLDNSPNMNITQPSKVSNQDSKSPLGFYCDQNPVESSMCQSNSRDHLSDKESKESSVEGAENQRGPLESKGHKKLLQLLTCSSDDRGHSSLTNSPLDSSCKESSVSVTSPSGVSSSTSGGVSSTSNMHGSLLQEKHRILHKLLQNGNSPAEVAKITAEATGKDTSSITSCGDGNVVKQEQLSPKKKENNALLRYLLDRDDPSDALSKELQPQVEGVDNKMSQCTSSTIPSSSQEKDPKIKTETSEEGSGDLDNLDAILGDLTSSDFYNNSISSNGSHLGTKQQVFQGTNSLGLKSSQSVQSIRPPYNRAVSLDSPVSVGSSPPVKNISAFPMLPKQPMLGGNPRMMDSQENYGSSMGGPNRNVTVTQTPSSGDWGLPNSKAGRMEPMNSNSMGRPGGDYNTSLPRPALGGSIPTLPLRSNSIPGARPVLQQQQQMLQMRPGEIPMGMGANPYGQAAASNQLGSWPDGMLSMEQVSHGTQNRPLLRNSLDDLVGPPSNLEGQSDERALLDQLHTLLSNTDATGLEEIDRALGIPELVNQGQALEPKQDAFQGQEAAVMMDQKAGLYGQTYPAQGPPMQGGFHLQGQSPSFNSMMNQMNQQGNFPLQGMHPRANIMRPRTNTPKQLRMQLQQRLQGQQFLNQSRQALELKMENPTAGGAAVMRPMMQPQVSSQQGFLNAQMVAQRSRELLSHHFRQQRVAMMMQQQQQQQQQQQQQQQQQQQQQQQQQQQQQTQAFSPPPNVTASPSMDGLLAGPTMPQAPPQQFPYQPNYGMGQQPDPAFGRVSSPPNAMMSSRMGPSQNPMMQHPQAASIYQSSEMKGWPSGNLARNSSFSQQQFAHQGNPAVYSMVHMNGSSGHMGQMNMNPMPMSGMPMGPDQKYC

[19] = test system: transactivating tegument protein VP16 (Human herpesvirus 1), Gal4-VP16 luciferase reporter; assay: VP16 transactivation inhibitors, counter-screen for SRC3 inhibitor project, cell-based, luminescence, high throughput (AID 588794); conditions: mammalian cells, VP16-driven luciferase reporter luminescence; at 3.6 µM; hits give high values
[20] = target: Nuclear receptor coactivator 1 (Homo sapiens) (UniProt Q15788); assay: SRC1 coactivator transcriptional activity inhibitors, confirmation, cell-based, luminescence, quadruplicate (AID 588820;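 active means mean inhibition above 46.68%, the untreated control wells mean plus 3 SD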;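 further: 0% = DMSO wells and 100% = gossypol 36 µM treated wells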); conditions: HEK293 GAL4-SRC1 luciferase reporter, at 3.6 µM, hits give high values
[21] = VP16 transactivation inhibitors, counter-screen for SRC1 inhibitor project, cell-based, luminescence, high throughput (AID 588824; in the data active means inhibition above about 25%); conditions: cell-based VP16 transactivation luciferase luminescence; at 3.6 µM; hits give high values
[22] = target: Galanin receptor type 2 (Homo sapiens) (UniProt O43603); assay: GALR2 antagonists, retest of hits, confirmation, cell-based (AID 866; in the data active means inhibition above about 27%;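 further: cells stimulated with galanin at about its EC80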); conditions: GALR2-expressing cells, antagonist mode, at 4 µM, hits give high values
[23] = inhibitors of NFAT-driven beta-lactamase reporter, confirmation, counter-screen for GALR2 antagonist project, CHO NFAT-bla cells, FRET readout (AID 867;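 active means inhibition above the mean inhibition across tested compounds plus 3 SD, cut at about 27% in these data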;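 further: 0% = 500 nM thapsigargin stimulated wells and 100% = unstimulated BSA only wells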); conditions: thapsigargin-stimulated, at 4.2 µM, hits give high values

Q: With `O=[N+]([O-])c1ccc(N/N=C/c2ccccc2)cc1` as the compound, how does the inhibition [1] read?
A: 13.7%

Q: What about the inhibition [2] of the same compound?
A: 10.7%

Q: And the inhibition [3]?
A: 3.89%

Q: And the inhibition [4]?
A: 17.7%

Q: What about the inhibition [5] of the same compound?
A: 20% (active)

Q: Which results are given for `Cc1cccc(NC(=O)c2nc(S(=O)(=O)Cc3ccccc3)ncc2Cl)c1`?
A: inhibition [1]: 46.4% (active); inhibition [2]: 43.2%; inhibition [3]: 97% (active); inhibition [4]: 78.4% (active); inhibition [5]: 43.9% (active); inhibition [6]: 38.7% (active); inhibition [7]: 44.1%

Q: For `COc1ccccc1C1=Nc2cccc3cccc(c23)N1`, which inhibition [8] is on record?
A: 67.4% (active)

Q: What about the inhibition [9] of the same compound?
A: 60.5% (active)

Q: Which inhibition [1] does the source give for `O=C(CCN1C(=O)c2ccccc2C1=O)NNC(=O)c1ccc(Cl)cc1Cl` here?
A: -3.93%

Q: What about the inhibition [2] of the same compound?
A: -2.36%

Q: And the inhibition [3]?
A: 1.44%

Q: With `COc1ccccc1/C=C/C(=O)OCC(=O)NC1CCCCCC1` as the compound, how does the inhibition [1] read?
A: -4.73%

Q: What about the inhibition [2] of the same compound?
A: -6.03%

Q: What about the inhibition [3] of the same compound?
A: 0.37%

Q: Which inhibition [8] does the source give for `CC(=N\NC(=O)c1cc(Br)ccc1O)/C(=N/O)C(=O)Nc1ccccc1` here?
A: 55.9% (active)

Q: And the inhibition [10]?
A: -21.4%

Q: What about the inhibition [11] of the same compound?
A: 16.5%

Q: With `Oc1c(CN2CCCC2)cc(COCc2ccccc2)c2cccnc12` as the compound, how does the inhibition [8] read?
A: 80% (active)

Q: Which results are given for `COc1ccc(-c2cc(C(F)(F)F)nc(S(C)(=O)=O)n2)cc1OC`?
A: inhibition [1]: 28.8% (active); inhibition [2]: 5.84%; inhibition [3]: 85.2% (active); inhibition [4]: 42.1% (active); inhibition [5]: 14.4% (active)

Q: With `CC(=O)N1CCN(c2ccc(NCc3ccc(C(C)C)cc3)cc2)CC1` as the compound, how does the inhibition [8] read?
A: 12.7%

Q: Which results are given for `Cc1cc2oc3ccc(NCCC4CCCN4C)cc3c(=O)c2cc1C` (configuration not stated)?
A: inhibition [1]: 19.1%; inhibition [2]: 16.7%; inhibition [3]: 31% (active); inhibition [4]: 42.8% (active); inhibition [5]: 38.5% (active)

Q: Which results are given for `CC[C@@H]1Cc2cc(O)ccc2C2=C1c1ccc(O)cc1C[C@H]2CC`?
A: inhibition [8]: 47% (active); inhibition [9]: 31% (active)

Q: With `COc1ccc(OC)c(N=Cc2c(O)[nH]c3ccccc23)c1` as the compound, how does the inhibition [1] read?
A: -1.61%

Q: What about the inhibition [2] of the same compound?
A: 1.7%

Q: And the inhibition [3]?
A: 19.8% (active)

Q: What about the inhibition [4] of the same compound?
A: 61.8% (active)

Q: And the inhibition [5]?
A: 59.3% (active)

Q: With `COc1cccc2c1C(=O)c1c(O)c3c(c(O)c1C2=O)CC(O)(C(C)=NNC(=O)c1ccc(Cl)c(Cl)c1)CC3OC1CC(N)C(O)C(C)O1` (configuration not stated) as the compound, how does the inhibition [8] read?
A: 69.6% (active)

Q: And the inhibition [12]?
A: 72.7% (active)

Q: And the inhibition [13]?
A: 75.1% (active)

Q: What about the inhibition [14] of the same compound?
A: 94.8% (active)

Q: And the inhibition [15]?
A: 65.9% (active)

Q: And the inhibition [10]?
A: 159% (active)

Q: What about the inhibition [11] of the same compound?
A: 126% (active)

Q: And the inhibition [16]?
A: 41.2% (active)

Q: And the inhibition [17]?
A: 32.5%

Q: Which results are given for `CC(=O)Nc1ccc(S(=O)(=O)Nc2ccc(N3CCCCC3)cc2)cc1`?
A: inhibition [8]: 63.4% (active); inhibition [18]: -3.95%; inhibition [19]: 0.96%; inhibition [20]: 4.11%; inhibition [21]: 2.83%; inhibition [6]: -15.4%; inhibition [7]: 14.9%

Q: Which inhibition [22] does the source give for `COC(=O)Cc1cc(=O)oc2c(C)c(O)ccc12` here?
A: 7.7%

Q: What about the inhibition [23] of the same compound?
A: 16.5%

Q: What about the inhibition [1] of the same compound?
A: 13.3%

Q: What about the inhibition [2] of the same compound?
A: 16.3%

Q: What about the inhibition [3] of the same compound?
A: -0.43%

Q: And the inhibition [4]?
A: 23.8% (active)

Q: And the inhibition [5]?
A: 28.6% (active)

Q: For `COc1cc(C(=O)N2C(=O)c3cccc(N)c3C2=O)cc(OC)c1OC`, which inhibition [1] is on record?
A: 11.4%

Q: And the inhibition [2]?
A: 13.3%

Q: And the inhibition [3]?
A: 1.27%

Q: Which results are given for `CCOC(=O)C1Nc2ccc(C(F)(F)F)cc2C2C=CCC12` (configuration not stated)?
A: inhibition [8]: 30.3%; inhibition [9]: 24.3%

Q: Which inhibition [1] does the source give for `CS(=O)(=O)c1sc2nc(-c3ccccc3)cc(-c3ccccc3)c2c1N` here?
A: 31.1% (active)

Q: And the inhibition [2]?
A: 31.6%

Q: What about the inhibition [3] of the same compound?
A: -0.85%

Q: What does the source list for `COc1cccc(/C=N/Nc2ccc(S(=O)(=O)Nc3ccccc3C(=O)O)cc2[N+](=O)[O-])c1O`?
A: inhibition [8]: 25.5%; inhibition [9]: 67.4% (active)

Q: What does the source list for `CC(=O)c1ccc(N2CCN(C(=O)c3nn(Cc4ccccc4)c(=O)c4ccccc34)CC2)cc1`?
A: inhibition [18]: 13.9%; inhibition [19]: -1.19%

Q: For `Cc1ccc(S(=O)(=O)N2CCOCC2)cc1C(=O)Nc1cc(S(=O)(=O)N2CCCCC2)ccc1O`, which inhibition [18] is on record?
A: -2.21%

Q: And the inhibition [19]?
A: -4.27%

Q: Which inhibition [18] does the source give for `COc1ccc(C(CC(=O)O)NC(=O)OC(C)(C)C)cc1` (configuration not stated) here?
A: 4.59%

Q: And the inhibition [19]?
A: 3.31%

Q: For `O=C(Cc1ccccc1)Nc1cc(Cl)ccc1Sc1ccccc1`, which inhibition [18] is on record?
A: 2.36%

Q: And the inhibition [19]?
A: 5.41%

Q: For `COc1cc(C2C(C#N)=C(SC)NC3=C2C(=O)CCC3)ccc1O` (configuration not stated), which inhibition [18] is on record?
A: 20.9%

Q: What about the inhibition [19] of the same compound?
A: 14.7%

Q: What does the source list for `CCOC(=O)CCCCC1C(CCCC(=O)OCC)C=NN1C` (configuration not stated)?
A: inhibition [18]: -16%; inhibition [19]: -3.48%

Q: Which inhibition [18] does the source give for `Cc1ccc(CNC(=O)c2ccc3c(=O)c(O)c(-c4ccc(C)cc4)[nH]c3c2)cc1` here?
A: 28.5%

Q: What about the inhibition [19] of the same compound?
A: 8.89%

Q: For `Cc1nc(SCC(=O)NCc2ccc3c(c2)OCO3)c(C#N)c2c1CCCC2`, which inhibition [18] is on record?
A: -21.9%

Q: What about the inhibition [19] of the same compound?
A: -7.85%

Q: With `COc1cc(C=CC(=O)c2ccccc2)cc(OC)c1OC` as the compound, how does the inhibition [18] read?
A: 28.4%

Q: And the inhibition [19]?
A: 30.1% (active)

Q: Which results are given for `CC(=O)Nc1cccc(C(=O)/C=C/c2ccc(Br)cc2)c1`?
A: inhibition [18]: 10.8%; inhibition [19]: 11%

Q: With `COC(=O)c1ccc(NC(=O)Cn2c(-c3nonc3N)nc3ccccc32)cc1` as the compound, how does the inhibition [18] read?
A: 17%

Q: What about the inhibition [19] of the same compound?
A: 3.85%
